# Shown are actives, neighbours in structure and some others; about 0.9% of the full set was active somewhere.
# SRC1 TRFRET art: flags TR-FRET format artefacts in PPARgamma SRC-1 recruitment agonist screen; TR-FRET detection artefact counter-screen, emission ratio; stronger effect = higher value; TR-FRET ratio at 8 µM; 99,000 compounds, 0.34% hits; in the data active = TR-FRET ratio above about 2300
# PPARg SRC1 recr: PPARgamma-driven SRC-1 recruitment agonism | P37231 | PPARgamma-SRC-1 coactivator recruitment biochemical assay | activation, % at 8 µM | 200,000 compounds, 0.41% hits | AID 631; in the data active = activation above about 19%;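 also: 0% = DMSO and 100% = reference agonist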
# Target sequence (P37231 whole entry, looked up): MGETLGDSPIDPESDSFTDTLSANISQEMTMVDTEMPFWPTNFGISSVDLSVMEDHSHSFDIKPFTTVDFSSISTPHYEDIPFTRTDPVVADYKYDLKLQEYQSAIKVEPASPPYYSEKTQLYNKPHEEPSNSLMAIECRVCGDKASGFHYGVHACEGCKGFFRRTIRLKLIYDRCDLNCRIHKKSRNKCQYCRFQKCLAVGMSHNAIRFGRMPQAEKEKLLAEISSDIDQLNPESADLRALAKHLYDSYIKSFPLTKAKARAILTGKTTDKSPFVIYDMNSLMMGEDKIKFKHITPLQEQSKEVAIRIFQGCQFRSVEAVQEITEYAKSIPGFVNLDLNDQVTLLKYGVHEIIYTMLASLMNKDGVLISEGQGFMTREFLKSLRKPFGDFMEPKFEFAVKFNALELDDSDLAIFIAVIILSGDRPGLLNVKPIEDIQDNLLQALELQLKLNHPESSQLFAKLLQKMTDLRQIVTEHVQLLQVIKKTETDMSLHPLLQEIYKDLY
# SRC2 TRFRET art: counter-screen for PPARgamma SRC-2 recruitment agonists: TR-FRET artefact. stronger effect = higher value. AID 1049. TR-FRET ratio at 8 µM. 200,000 compounds, 0.4% hits
# PPARg SRC-3 ag: agonists of human PPARgamma SRC-3 coactivator recruitment; P37231; biochemical PPARgamma/SRC-3 coactivator recruitment assay; activation, % at 8 µM; 200,000 compounds, 0.26% hits; AID 731; in the data active = activation above about 23%;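 also: 0% = DMSO and 100% = reference agonist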
# SRC3 TRFRET art: counter-screen for PPARgamma SRC-3 recruitment agonists: TR-FRET artefact; PPARgamma/SRC-3 format; stronger effect = higher value; TR-FRET ratio at 8 µM; 99,000 compounds, 0.39% hits
# PPARg SRC-2 ag: promotes SRC-2 coactivator recruitment by human PPARgamma; activation, % at 8 µM; 200,000 compounds, 0.34% hits; AID 1032; PPARgamma LBD-SRC-2 recruitment, biochemical; P37231; in the data active = activation above about 22%;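 also: 0% = vehicle and 100% = reference agonist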
# Active calls of the source: *; . = not tested or not shown. Rule as the data show it, unless noted: active = TR-FRET ratio above about 2000; inactive = the rest.
SMILES,SRC1 TRFRET art,PPARg SRC1 recr,SRC2 TRFRET art,PPARg SRC-3 ag,SRC3 TRFRET art,PPARg SRC-2 ag
CC1=NN(c2ccc(C)cc2C)C(=O)C1C(c1cccc(O)c1)C1C(=O)N(c2ccc(C)cc2C)N=C1C (stereo not drawn),1856,5,1677,4,1632,-4
O=C(COC(=O)c1cc(Br)ccc1O)Nc1cc(S(=O)(=O)N2CCCC2)ccc1Cl,2170,0,1710,2,2102*,-3
Fc1ccccc1CSc1nc2ncc(Br)cc2[nH]1,.,3,1920,7,.,24*
Cc1nn(C)c(C)c1Nc1ccc(N2C(=O)C3CC=CCC3C2=O)cc1[N+](=O)[O-] (stereo not drawn),1781,-5,1472,3,1582,-4
O=C(c1ccc(Cn2c(=S)[nH]c3cc4c(cc3c2=O)OCO4)cc1)N1CCN(c2ccccc2)CC1,2110,18,1767,2,1780,-1
O=C(CSc1nnc2c(n1)[nH]c1ccc(S(=O)(=O)N3CCOCC3)cc12)Nc1ccccc1Cl,2042,10,1683,14,2209*,9
COc1ccccc1C(=O)OCCNC(=O)Cn1cnc2c1c(=O)n(C)c(=O)n2C,1917,4,1384,4,1555,-5
Cc1cc(/C=C2/C(=O)N(C)C(=S)N2C)c(C)n1C1CC1,1884,3,1763,-1,1564,22*
Cc1nn(-c2ccc(Cl)cc2)c2sc(C(=O)c3c(N)n(C)c(=O)n(C)c3=O)cc12,.,25*,1492,-10,.,-3
CC(C)Cn1c(N)c(C(=O)COC(=O)c2ccc([N+](=O)[O-])o2)c(=O)n(C)c1=O,1937,3,1982*,5,1448,12
CCOCCCNCc1ccc(OC)c(OC)c1,.,5,2500*,-4,.,34*
CCOC(=O)c1c(NC(=O)C(C)Sc2cn(C)c3ccccc23)sc2c1CCC2 (stereo not drawn),1794,10,1483,5,1894,24*
CCCn1c(N)c(N(CCOC)C(=O)/C=C/c2cccc(Cl)c2)c(=O)[nH]c1=O,1940,4,1661,3,1891,1
O=C(COC(=O)c1ccc(S(=O)(=O)N2CCOCC2)cc1)Nc1nc(-c2ccccc2)cs1,.,0,1618,-2,.,5
COC(=O)C1=C(C)NC(=O)CC1c1cc2c(cc1Br)OCO2 (stereo not drawn),1895,-1,1470,6,2175*,-3
CN(C)CCN1C(=O)C(O)=C(C(=O)c2cc3ccccc3o2)C1c1ccccn1 (stereo not drawn),.,5,1299,15,.,-6
CCOc1cc(/C=N/OC(C)=O)ccc1OCc1ccccc1,1850,-9,1576,-2,1551,-6
Cc1ccc(S(=O)(=O)N(CCC(=O)O)Cc2ccc(Cl)cc2)cc1,.,1,1535,-11,.,5
COC(=O)c1cccc(NC(=O)/C=C/c2ccc([N+](=O)[O-])cc2)c1,1916,8,1720,0,2126*,-1
COc1ccc(CCNC(=O)c2ccc(C)s2)cc1OC,1604,-2,1501,-6,1715,7
O=c1c(Cc2c(F)cccc2Cl)c(O)ccn1CCCn1ccnc1,2010,3,1576,2,1610,5
CC(C)(C)C1CCc2c(sc(NC(=O)c3cccs3)c2C(N)=O)C1 (stereo not drawn),.,9,1713,8,.,24*
COc1ccc(C2CC(c3ccc(Br)cc3)=NN2C(=O)CSC2=NCCS2)cc1 (stereo not drawn),1958,-8,1826,5,2257*,9
COC(=O)CSc1nc2cc3c(cc2cc1C#N)OCO3,.,81*,1413,18,.,3
CCOc1ccc(-c2nn(-c3ccccc3)cc2/C=C2\SC(=S)N(C3CCS(=O)(=O)C3)C2=O)cc1 (stereo not drawn),.,-4,1500,-13,.,-8
SMILES,SRC1 TRFRET art,PPARg SRC1 recr,SRC2 TRFRET art,PPARg SRC-3 ag,SRC3 TRFRET art,PPARg SRC-2 ag
CC(=O)N1N=C(c2cccs2)CC1c1ccc(C)o1 (stereo not drawn),2339*,11,1750,1,1805,4
Cc1ccc(C(C(=O)Nc2ccc3c(c2)OCO3)N(C)C(=O)/C=C\c2ccc3c(c2)OCO3)cc1 (stereo not drawn),1831,-2,1679,2,1689,-1
O=C(COC(=O)c1ccccc1O)Nc1ncc(Cl)cc1Cl,2036,4,1547,0,1607,9
O=C(CSc1ccc2ccccc2c1Br)Nc1cccc(S(=O)(=O)NC2=NCCCCC2)c1,1973,6,1866,10,2200*,13
CCCC(=O)NCc1ccc2c(c1)cc(C)n2C,.,9,1636,-1,.,-2
Cc1cc(C)nc(SCCn2c(N3CCOCC3)nc3c2c(=O)[nH]c(=O)n3C)n1,1834,8,1680,1,1817,13
CC1=C(C(=O)Nc2ccccc2)C(c2cccnc2)n2ncnc2N1 (stereo not drawn),1919,4,1633,0,1862,-1
Cc1c(C(=O)Nc2ccc(-n3cnnn3)cc2)oc2ccccc12,.,4,1999*,10,.,1
COc1ccc(C2CC(c3ccccc3)=NN2C(=S)Nc2ccccc2)cc1 (stereo not drawn),2274,14,2014*,14,2233*,22
CC(=O)Nc1ccc(Nc2nc(Cl)nc(Nc3ccc(NC(C)=O)cc3)n2)cc1,1651,3,1395,3,1482,1
CC1Cc2ccccc2N1C(=O)CSc1nnc(-c2ccccc2)c(-c2ccccc2)n1 (stereo not drawn),.,-3,3425*,2,.,0
COc1ccc(S(=O)(=O)Nc2nccs2)cc1OC,1720,1,1549,1,1568,7
CCOC(=O)c1sc2nc(CC(=O)OC)nc(NCc3ccc(F)cc3)c2c1C,.,8,3064*,-1,.,57*
Cc1ccc(NC(=O)c2noc(C(C)C)c2[N+](=O)[O-])cc1,1730,0,1506,-1,1537,-9
O=C(CCCCCn1c(=S)[nH]c2ccc(N3CCOCC3)cc2c1=O)NCCc1ccccc1,1893,-3,1485,4,1541,0
COc1cccc(-c2csc(N3CCN(C(=S)Nc4cccc(Cl)c4)CC3)n2)c1,.,5,2562*,14,.,9
CN(C)C=Nc1c(C(=O)c2ccccc2)sc2nccc(N(C)C)c12,2016,-2,1610,0,1650,10
O=C(c1ccco1)N1CCN(C(=O)c2cc(-c3ccncc3)nc3ccc(Br)cc23)CC1,.,9,1679,15,.,5
Cc1cc(C)cc(N(C(=O)CCC(=O)Nc2ccccn2)C(C(=O)NC(C)C)c2ccc(O)cc2)c1 (stereo not drawn),1868,-3,1654,-6,1529,0
O=C(NC12CC3CC(CC(C3)C1)C2)N(Cc1ccccc1)Cc1ccncc1,1786,-2,1316,-1,1408,-2
CCCOc1ccc(CNCCCOCC)cc1OC,1975,1,1583,0,1489,-4
COc1ccc(C2CC(c3ccccc3)=NN2C(=O)COC(=O)c2cccc(S(=O)(=O)N3CCOCC3)c2)cc1 (stereo not drawn),2459*,12,2061*,8,2328*,16
COc1c(OC)c(O)c2c(=O)cc(-c3c(O)cccc3O)oc2c1OC,1922,21*,1598,0,1661,2
COc1cccc(-c2csc(N3CCN(C(=S)Nc4ccccc4OC)CC3)n2)c1,.,4,2307*,2,.,5
Cn1ccnc1SCC(=O)Nc1cccc(S(=O)(=O)N2CCCCCC2)c1,1996,7,1896,6,1653,6
